Among all 52,000 compounds or so, about 4,300 (8.3%) were called active. Shown is part of a subset that was picked to be rich in actives. Unmarked numbers belong to inactive results. Rule as the data show it: active = survival mostly below about 52% (no sharp cut-off); inactive = mostly above about 56%.
test system: DeltatarO mutant; assay: S. aureus survival, RN4220 and DeltatarO strains – OD600, teichoic acid synthesis inhibitors, primary screen (AID 463173); conditions: S. aureus RN4220 wild type/DeltatarO growth, OD600, 18 h, active compounds read low, screened at 18.75 µg/mL (by protocol)

Structure (SMILES) | survival
NC(=O)c1ccc2nc(N)sc2c1 | 102%
Cc1nc2ccn(Cc3cccs3)c(=O)c2cc1C(=O)NCc1ccc(Cl)cc1 | 49%
CCOC(=O)C1CCCN(C(=O)Cn2ncc3c([nH]c4ccccc43)c2=O)C1 (stereo not given) | 83%
CC(C)CC(=O)n1nc(-c2cccnc2)nc1NCc1ccc(F)cc1 | 89%
COC(=O)c1ccc(NC(=O)CSc2n[nH]c(-c3ccccc3)n2)cc1 | 88%
Cc1nn(-c2ccc(N3CCOCC3)nn2)c(C)c1CCC(=O)NCc1ccc(Cl)cc1 | 107%
CCCSc1ncc(Cl)c(C(=O)Nc2scc(-c3ccc(C)cc3)c2C(=O)OCC)n1 | 62%
Cc1ccc(-c2nc3ncccc3o2)cc1NC(=O)c1ccc(-c2ccc(Cl)cc2)o1 | 35% (active)
CCc1ccc2nc(N(CCN(CC)CC)C(=O)c3ccco3)sc2c1 | 54%
CCn1c(C(=O)Nc2cc(Cl)ccc2C)cc2sc(Cl)cc21 | 77%
O=C(Cn1nc(-c2ccccc2)c2cnc3ccc(F)cc3c21)NC1CCCC1 | 102%
Cc1ccc(Cn2c(C(=O)NCc3ccccc3Cl)cc3sccc32)cc1 | 86%
Cc1cccn2c(=O)c(/C=C(\C#N)c3nc4ccccc4[nH]3)c(Oc3ccc(C(C)(C)C)cc3)nc12 | 93%
O=C(NCc1ccco1)c1ccc2c(c1)N(Cc1cccc(Cl)c1)C(=O)c1ccccc1S2=O (stereo not given) | 63%
O=C(Nc1sc2c(c1C(=O)NCC1CCCO1)CCC2)c1cc(=O)c2ccccc2o1 (stereo not given) | 66%
CCCCOc1ccc(C(=O)N(Cc2ccc(C(C)C)cc2)C2CCS(=O)(=O)C2)cc1 (stereo not given) | 22% (active)
CCSC1=C(C#N)C2(CCCCC2)C(C#N)=C(N)N1 | 68%
O=C(c1ccc2c(c1)N(Cc1ccccc1)C(=O)c1ccccc1S2(=O)=O)N1CCc2ccccc21 | 81%

Structure (SMILES) | survival
CC1CCc2onc(C(=O)N3CCN(c4ccccc4)CC3)c2C1 (stereo not given) | 117%
CC(=O)c1ccc(N2CCN(C(=O)CCn3cnc4onc(-c5ccc(F)cc5)c4c3=O)CC2)cc1 | -5% (active)
CC(C)c1ccc(CNC(=O)c2ccc(N3CCCC3)c(NC(=O)NCc3ccc(F)cc3)c2)cc1 | 47% (active)
Cc1ccc(NC(=O)/C(C#N)=C/c2ccc(-c3ccc(Cl)c(C(=O)O)c3)o2)cc1C | 70%
O=[N+]([O-])c1cc(-c2nc(-c3ccco3)no2)ccc1NCc1ccccc1 | 47% (active)
COc1ccc2cc(CNc3ccc(C)cc3)c(=O)n(CC(=O)Nc3ccc(C)cc3Cl)c2c1 | 102%
O=C(Nc1nnc(S(=O)(=O)N2CCOCC2)s1)c1ccccc1Cl | 79%
Clc1ccc(-c2noc3ncnc(NCCc4ccccc4)c23)cc1 | 78%
O=S(=O)(c1ccc(Br)cc1)c1nc(-c2cccs2)oc1SCc1ccccc1F | 66%
COC(=O)c1ccc(C(=O)OC)c(NC(=O)c2c(-c3ccccc3)noc2C)c1 | 147%
O=C(NCc1ccc(F)cc1)c1cc2n(n1)CCCN(Cc1ccc(F)cc1)C2=O | 64%
COc1ccc(OC)c(C2NC(=O)NC(C)=C2C(=O)Nc2cc(C)cc(C)c2)c1 (stereo not given) | 47%
O=C(NCc1cccs1)C1CCN(C(=O)N2CCOc3ccccc32)CC1 | 107%
CC(C)CC(C(=O)NCC1CCN(Cc2ccc(F)cc2)CC1)N1Cc2ccccc2C1=O (stereo not given) | 94%
COc1cccc(CCNC(=O)c2c(O)nc3cc(C)ccn3c2=O)c1 | 82%
Cc1cc(C)n(-c2nc3ccccc3nc2Nc2ccc(C(C)C)cc2)n1 | 8% (active)
Cc1ccc(CSc2oc(-c3ccco3)nc2S(=O)(=O)c2ccc(Cl)cc2)cc1 | 63%
